Assay results as given in PMC7862700, “An all-to-all approach to the identification of sequence-specific readers for epigenetic DNA modifications on cytosine”.

How the values were obtained:
Test in all cases: DAPPL (digital affinity profiling via proximity ligation, sequencing); 10 mM Tris-HCl pH 7.5, 50 mM NaCl, 1 mM DTT, 4% glycerol, room temperature, 30 min; GST-TFs on glutathione beads, 16-mer random dsDNA library, 0.1% formaldehyde crosslink after washing; high values mean tight binding
Settings in all cases: protein: recombinant; tags: N-terminal GST; dsDNA, one strand shown
FLI1 = target: T1, FLI1 (Homo sapiens, UniProt Q01543 1-452)
T1 sequence: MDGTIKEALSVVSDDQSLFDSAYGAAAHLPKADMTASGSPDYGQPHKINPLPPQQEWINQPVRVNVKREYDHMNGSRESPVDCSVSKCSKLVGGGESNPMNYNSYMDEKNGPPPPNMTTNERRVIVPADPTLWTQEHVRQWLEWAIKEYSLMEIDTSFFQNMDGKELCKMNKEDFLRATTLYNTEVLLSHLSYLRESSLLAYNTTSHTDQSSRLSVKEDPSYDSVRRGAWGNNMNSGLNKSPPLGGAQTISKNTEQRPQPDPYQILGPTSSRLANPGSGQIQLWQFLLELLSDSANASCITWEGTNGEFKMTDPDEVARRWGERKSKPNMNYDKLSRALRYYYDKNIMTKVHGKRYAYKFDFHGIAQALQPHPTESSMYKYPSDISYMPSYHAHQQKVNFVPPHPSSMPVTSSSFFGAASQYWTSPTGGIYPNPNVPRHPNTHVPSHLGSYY
In short: (§1)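 GST fusions of human transcription factors were expressed in yeast and captured with glutathione beads. Once given DNA barcodes and pooled alongside a tag-only sample, they were incubated for 30 min at room temperature with 200 nmole of a random double-stranded 16-mer DNA library in Tris/NaCl/DTT/glycerol buffer, then washed, crosslinked (0.1% formaldehyde), proximity-ligated, PCR-amplified and sequenced on an Illumina NextSeq500. The binding signal of each hexamer is its read frequency for a factor divided by its frequency for the tag-only sample.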

ERG = target: T2, ERG (Homo sapiens, UniProt P11308 1-479)
T2 sequence: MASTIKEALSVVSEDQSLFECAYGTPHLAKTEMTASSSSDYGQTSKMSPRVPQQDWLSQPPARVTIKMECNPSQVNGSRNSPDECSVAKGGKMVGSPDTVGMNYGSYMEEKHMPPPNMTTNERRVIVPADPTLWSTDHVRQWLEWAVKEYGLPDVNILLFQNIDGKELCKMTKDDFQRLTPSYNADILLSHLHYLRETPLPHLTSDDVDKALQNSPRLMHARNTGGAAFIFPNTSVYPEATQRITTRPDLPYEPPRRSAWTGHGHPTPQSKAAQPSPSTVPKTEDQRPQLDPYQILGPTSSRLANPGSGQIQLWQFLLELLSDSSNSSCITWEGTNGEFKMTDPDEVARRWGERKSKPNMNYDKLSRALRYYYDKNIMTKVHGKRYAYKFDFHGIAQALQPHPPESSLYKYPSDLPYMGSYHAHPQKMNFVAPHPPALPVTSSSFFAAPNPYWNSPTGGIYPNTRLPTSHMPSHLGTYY
In short: as §1

SPI1 = SPI1 (Homo sapiens, UniProt P17947 1-270)
In short: as §1

SPIB = SPIB (Homo sapiens, UniProt Q01892 1-262)
In short: as §1

ELK3 = target: T3, ELK3 (Homo sapiens, UniProt P41970 1-407)
T3 sequence: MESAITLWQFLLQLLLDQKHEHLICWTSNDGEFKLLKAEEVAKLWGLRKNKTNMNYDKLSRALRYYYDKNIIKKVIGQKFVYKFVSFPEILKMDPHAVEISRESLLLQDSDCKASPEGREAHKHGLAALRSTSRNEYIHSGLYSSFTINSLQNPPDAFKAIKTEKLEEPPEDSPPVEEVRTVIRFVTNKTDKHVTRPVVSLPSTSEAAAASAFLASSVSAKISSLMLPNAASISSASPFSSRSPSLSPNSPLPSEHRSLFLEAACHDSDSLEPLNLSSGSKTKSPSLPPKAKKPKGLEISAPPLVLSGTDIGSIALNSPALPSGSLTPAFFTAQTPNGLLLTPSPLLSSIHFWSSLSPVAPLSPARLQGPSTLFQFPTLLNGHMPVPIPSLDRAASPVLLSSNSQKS
In short: as §1

FEV = target: T4, FEV (Homo sapiens, UniProt Q99581 1-238)
T4 sequence: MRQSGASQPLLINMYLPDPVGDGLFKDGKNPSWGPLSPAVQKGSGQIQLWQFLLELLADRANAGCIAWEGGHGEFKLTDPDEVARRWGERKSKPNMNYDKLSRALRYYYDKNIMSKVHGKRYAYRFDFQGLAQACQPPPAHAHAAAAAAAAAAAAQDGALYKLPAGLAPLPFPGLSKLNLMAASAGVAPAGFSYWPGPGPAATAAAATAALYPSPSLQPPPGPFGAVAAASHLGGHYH
In short: as §1

ETV5 = ETV5 (Homo sapiens, UniProt P41161 1-510)
In short: as §1

SPIC = target: T5, SPIC (Homo sapiens, UniProt Q8N5J4 1-248)
T5 sequence: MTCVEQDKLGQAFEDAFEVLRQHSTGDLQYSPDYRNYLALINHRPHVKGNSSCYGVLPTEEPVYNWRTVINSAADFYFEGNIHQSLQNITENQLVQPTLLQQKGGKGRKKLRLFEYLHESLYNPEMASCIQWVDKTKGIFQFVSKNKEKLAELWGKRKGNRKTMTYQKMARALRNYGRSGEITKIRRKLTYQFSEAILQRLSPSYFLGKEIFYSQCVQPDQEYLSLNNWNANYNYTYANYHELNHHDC
In short: as §1

ELF4 = ELF4 (Homo sapiens, UniProt Q99607 1-663)
In short: as §1

ETV1 = ETV1 (Homo sapiens, UniProt P50549 1-477)
In short: as §1

ETV3L = target: T6, ETV3L (Homo sapiens, UniProt Q6ZN32 1-361)
T6 sequence: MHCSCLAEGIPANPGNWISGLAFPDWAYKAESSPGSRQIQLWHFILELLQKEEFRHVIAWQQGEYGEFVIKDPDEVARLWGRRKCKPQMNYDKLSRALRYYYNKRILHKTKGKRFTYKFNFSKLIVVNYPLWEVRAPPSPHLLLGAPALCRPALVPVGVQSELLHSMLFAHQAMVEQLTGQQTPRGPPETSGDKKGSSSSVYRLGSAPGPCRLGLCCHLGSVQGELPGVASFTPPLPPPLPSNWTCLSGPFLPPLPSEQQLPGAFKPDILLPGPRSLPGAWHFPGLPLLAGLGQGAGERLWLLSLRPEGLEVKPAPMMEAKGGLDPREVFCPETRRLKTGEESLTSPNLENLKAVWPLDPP
In short: as §1

ETV3 = target: T7, ETV3 (Homo sapiens, UniProt P41162-2 1-143)
T7 sequence: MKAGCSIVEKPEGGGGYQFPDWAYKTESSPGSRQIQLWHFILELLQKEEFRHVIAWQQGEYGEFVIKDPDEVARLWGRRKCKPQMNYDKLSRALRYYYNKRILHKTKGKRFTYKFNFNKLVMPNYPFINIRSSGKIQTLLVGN
In short: as §1

ETV6 = ETV6 (Homo sapiens, UniProt P41212 1-452)
In short: as §1

GABPA = target: T8, GABPA (Homo sapiens, UniProt Q06546 1-454)
T8 sequence: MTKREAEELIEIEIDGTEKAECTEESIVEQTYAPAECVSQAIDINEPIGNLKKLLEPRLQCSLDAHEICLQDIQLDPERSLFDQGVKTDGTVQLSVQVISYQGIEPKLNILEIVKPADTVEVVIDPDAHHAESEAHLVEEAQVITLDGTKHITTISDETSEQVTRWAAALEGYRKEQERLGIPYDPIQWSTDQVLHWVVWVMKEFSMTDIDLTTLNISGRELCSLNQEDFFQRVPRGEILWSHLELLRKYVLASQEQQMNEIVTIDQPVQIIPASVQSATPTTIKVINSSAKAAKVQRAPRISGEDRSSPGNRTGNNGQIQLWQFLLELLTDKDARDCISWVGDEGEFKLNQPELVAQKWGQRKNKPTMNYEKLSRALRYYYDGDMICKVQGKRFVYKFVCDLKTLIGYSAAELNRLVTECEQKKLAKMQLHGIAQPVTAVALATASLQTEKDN
In short: as §1

EHF = target: T9, EHF (Homo sapiens, UniProt Q9NZC4 1-300)
T9 sequence: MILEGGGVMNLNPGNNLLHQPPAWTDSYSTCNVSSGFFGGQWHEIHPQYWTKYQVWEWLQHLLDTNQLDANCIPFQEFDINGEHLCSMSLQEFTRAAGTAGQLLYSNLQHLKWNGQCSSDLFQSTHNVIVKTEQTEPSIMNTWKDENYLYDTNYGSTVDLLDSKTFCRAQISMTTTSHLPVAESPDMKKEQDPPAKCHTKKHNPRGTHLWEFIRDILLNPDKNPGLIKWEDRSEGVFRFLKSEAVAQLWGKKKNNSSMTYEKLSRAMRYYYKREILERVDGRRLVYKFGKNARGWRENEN
In short: as §1

ELF5 = target: T10, ELF5 (Homo sapiens, UniProt Q9UKW6-2 1-255)
T10 sequence: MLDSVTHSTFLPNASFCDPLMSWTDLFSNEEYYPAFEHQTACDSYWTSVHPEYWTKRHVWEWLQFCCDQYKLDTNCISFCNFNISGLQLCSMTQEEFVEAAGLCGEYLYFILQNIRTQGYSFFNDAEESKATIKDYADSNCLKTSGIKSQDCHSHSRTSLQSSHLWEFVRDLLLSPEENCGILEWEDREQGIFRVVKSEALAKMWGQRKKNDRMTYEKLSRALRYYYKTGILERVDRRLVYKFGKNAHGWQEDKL
In short: as §1

SPIB, sequence (Q01892 whole entry): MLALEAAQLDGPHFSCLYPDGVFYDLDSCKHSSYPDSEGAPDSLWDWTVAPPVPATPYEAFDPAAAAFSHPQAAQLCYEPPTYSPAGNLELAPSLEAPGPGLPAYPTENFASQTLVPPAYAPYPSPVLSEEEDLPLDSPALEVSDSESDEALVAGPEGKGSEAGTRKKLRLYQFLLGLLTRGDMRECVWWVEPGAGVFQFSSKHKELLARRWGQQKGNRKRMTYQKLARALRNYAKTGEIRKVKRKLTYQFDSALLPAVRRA
ETV5, sequence (P41161 whole entry): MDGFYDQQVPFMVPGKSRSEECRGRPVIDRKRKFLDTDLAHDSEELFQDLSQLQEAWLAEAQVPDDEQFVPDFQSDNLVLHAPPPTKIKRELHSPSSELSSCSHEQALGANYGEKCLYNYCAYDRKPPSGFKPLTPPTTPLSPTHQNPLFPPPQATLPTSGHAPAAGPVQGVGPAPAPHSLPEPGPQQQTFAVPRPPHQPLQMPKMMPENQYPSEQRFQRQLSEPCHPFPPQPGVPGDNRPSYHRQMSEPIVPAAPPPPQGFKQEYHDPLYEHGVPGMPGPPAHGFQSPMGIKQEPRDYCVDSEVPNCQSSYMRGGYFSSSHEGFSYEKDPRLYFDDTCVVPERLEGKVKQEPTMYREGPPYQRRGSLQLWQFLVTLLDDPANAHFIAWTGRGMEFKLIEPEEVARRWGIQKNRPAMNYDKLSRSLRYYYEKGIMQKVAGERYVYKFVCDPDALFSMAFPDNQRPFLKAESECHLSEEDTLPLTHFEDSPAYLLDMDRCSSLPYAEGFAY
ELF4, sequence (Q99607 whole entry): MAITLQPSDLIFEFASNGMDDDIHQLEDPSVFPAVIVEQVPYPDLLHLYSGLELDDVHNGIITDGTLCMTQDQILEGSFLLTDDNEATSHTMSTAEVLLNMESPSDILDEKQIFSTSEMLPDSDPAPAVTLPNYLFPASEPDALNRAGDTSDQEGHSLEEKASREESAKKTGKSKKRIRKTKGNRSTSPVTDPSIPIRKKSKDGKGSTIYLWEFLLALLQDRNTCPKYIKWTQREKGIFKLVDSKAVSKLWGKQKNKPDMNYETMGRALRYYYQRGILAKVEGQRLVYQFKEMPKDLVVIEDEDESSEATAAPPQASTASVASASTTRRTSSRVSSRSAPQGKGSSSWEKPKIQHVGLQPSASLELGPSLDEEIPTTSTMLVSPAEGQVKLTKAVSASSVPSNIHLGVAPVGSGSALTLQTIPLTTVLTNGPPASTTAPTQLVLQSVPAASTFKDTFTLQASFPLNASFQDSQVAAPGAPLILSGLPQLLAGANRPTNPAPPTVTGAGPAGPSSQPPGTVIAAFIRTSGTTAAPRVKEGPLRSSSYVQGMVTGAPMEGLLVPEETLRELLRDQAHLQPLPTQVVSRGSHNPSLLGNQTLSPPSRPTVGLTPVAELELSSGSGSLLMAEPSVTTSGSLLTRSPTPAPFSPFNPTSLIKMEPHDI
ETV6, sequence (P41212 whole entry): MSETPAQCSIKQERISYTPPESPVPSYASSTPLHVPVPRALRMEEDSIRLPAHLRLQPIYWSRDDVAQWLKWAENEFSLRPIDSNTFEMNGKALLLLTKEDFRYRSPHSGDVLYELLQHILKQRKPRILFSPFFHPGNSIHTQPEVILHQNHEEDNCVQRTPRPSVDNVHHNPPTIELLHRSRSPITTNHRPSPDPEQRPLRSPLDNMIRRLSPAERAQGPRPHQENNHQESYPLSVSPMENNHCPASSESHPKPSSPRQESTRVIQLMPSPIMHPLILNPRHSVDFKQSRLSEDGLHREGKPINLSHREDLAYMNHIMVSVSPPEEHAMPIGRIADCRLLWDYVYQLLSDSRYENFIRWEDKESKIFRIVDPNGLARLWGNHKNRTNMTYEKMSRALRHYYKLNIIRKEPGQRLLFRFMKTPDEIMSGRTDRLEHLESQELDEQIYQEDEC
ETV1, sequence (P50549 whole entry): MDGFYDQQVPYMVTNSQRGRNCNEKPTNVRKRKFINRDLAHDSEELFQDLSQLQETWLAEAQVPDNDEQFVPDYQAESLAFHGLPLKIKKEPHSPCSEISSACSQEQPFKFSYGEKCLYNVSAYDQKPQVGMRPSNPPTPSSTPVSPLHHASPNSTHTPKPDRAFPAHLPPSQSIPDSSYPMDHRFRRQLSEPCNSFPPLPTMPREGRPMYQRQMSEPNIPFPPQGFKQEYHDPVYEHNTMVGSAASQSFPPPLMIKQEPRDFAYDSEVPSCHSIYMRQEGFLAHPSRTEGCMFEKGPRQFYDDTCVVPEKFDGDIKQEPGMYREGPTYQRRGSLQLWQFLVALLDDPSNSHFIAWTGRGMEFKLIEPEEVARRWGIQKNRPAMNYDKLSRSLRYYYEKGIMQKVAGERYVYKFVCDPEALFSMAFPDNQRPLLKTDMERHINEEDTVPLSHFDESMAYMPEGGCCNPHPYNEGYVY

| Sequence | binding signal (FLI1) | binding signal (ERG) | binding signal (SPI1) | binding signal (SPIB) | binding signal (ELK3) | binding signal (FEV) | binding signal (ETV5) | binding signal (SPIC) | binding signal (ELF4) | binding signal (ETV1) | binding signal (ETV3L) | binding signal (ETV3) | binding signal (ETV6) | binding signal (GABPA) | binding signal (EHF) | binding signal (ELF5) |
| --- | --- | --- | --- | --- | --- | --- | --- | --- | --- | --- | --- | --- | --- | --- | --- | --- |
| AGTGCC | 1.06 fold enrichment (6-mer frequency, TF over GST control) | 1.01 fold enrichment (6-mer frequency, TF over GST control) | 1.32 fold enrichment (6-mer frequency, TF over GST control) | 1.01 fold enrichment (6-mer frequency, TF over GST control) | 1.05 fold enrichment (6-mer frequency, TF over GST control) | 1.04 fold enrichment (6-mer frequency, TF over GST control) | 1.03 fold enrichment (6-mer frequency, TF over GST control) | 1.19 fold enrichment (6-mer frequency, TF over GST control) | 1.01 fold enrichment (6-mer frequency, TF over GST control) | 1.04 fold enrichment (6-mer frequency, TF over GST control) | 1.07 fold enrichment (6-mer frequency, TF over GST control) | 1.05 fold enrichment (6-mer frequency, TF over GST control) | 1.16 fold enrichment (6-mer frequency, TF over GST control) |  |  |  |
| CGGATC | 1.04 fold enrichment (6-mer frequency, TF over GST control) | 1.05 fold enrichment (6-mer frequency, TF over GST control) |  | 1.01 fold enrichment (6-mer frequency, TF over GST control) |  |  | 1.03 fold enrichment (6-mer frequency, TF over GST control) | 1.02 fold enrichment (6-mer frequency, TF over GST control) | 1.01 fold enrichment (6-mer frequency, TF over GST control) |  |  | 1.06 fold enrichment (6-mer frequency, TF over GST control) |  | 1.04 fold enrichment (6-mer frequency, TF over GST control) | 1.02 fold enrichment (6-mer frequency, TF over GST control) | 1.05 fold enrichment (6-mer frequency, TF over GST control) |
